# Sampled rows, rich in hits. Any-hit rate of the full collection: about 21%.
# CYP2C19 activ: cytochrome P450 2C19 (human) activation | P33261 | recombinant CYP2C19, luciferin-H EGE luminescence; hits give high values; 0 = fully inhibited enzyme, 1 = untreated enzyme | activation factor at 5 µM | 96,000 tested, under 10 active;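 active means activation factor of at least 2 at 5 µM in the primary screen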;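 further: 0 = wells with 2.5 mM tranylcypromine and 1 = vehicle-only wells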
# Target sequence (P33261 whole entry, looked up): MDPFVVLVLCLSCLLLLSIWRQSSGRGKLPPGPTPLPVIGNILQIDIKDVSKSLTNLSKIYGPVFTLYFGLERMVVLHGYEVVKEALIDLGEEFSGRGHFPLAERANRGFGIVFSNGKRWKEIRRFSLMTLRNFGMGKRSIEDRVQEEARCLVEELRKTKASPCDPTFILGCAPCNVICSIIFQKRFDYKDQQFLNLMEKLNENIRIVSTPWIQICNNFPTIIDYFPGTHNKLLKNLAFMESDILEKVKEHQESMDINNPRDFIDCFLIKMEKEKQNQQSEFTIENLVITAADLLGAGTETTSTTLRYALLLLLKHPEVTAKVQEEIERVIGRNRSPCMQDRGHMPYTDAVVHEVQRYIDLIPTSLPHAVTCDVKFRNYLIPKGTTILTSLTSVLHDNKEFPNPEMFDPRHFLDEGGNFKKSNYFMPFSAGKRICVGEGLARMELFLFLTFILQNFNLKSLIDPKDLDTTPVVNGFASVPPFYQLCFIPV
# CYP2C19 inh: blocks human cytochrome P450 2C19 | inhibition, % at 5 µM | CYP2C19 Supersomes, luciferin-H EGE luminescence, 30 min | hit rate 21% among 96,000;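 active means CYP2C19 inhibition above a set limit at 5 µM in the primary screen, cut at about 50% in these data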;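 further: plate controls were negative control wells for no effect and 2.5 mM tranylcypromine positive control for full effect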
# CYP2C9 inhib: blocks human cytochrome P450 2C9. CYP2C9 Supersomes, luciferin-H conversion, luminescence. P11712. hit rate 20% among 96,000. inhibition, % at 5 µM;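 active means blocking of liver enzyme CYP2C9 beyond about 50% at 5 µM, limit read from the data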
# MRP reversal: reverses drug resistance mediated by MRP; H69AR cells + 2 uM doxorubicin, CellTiter-Glo, 72 h; differential viability (reversal), % at 10 µM; hit rate 0.04% among 85,000;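 active means viability drop by adding the cancer drug above about 55%, with treated viability meeting a 40% cutoff, limit read from the data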;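 further: viability without doxorubicin minus viability with 2 µM doxorubicin for each compound; larger differential means the compound sensitizes cells more to doxorubicin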
# CYP2C9 activ: activators of human CYP2C9 | P11712 | recombinant CYP2C9, luciferin-H conversion, luminescence; hits give high values; factor 1 = untreated enzyme, 0 = blocked | activation factor at 5 µM | hit rate 1.4% among 96,000 | AID 1024;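 active means activation factor of 2 or more for CYP2C9 at a 5 µM dose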;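 further: 0 = sulfaphenazole-blocked wells and 1 = vehicle-only wells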
# MRP-1 activ: activates MRP-1. hit rate 0.61% among 140,000. AID 799. viability increase, % at 10 µM. H69AR cells + doxorubicin, viability rescue, CellTiter-Glo;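 active means viability gain under doxorubicin at or above a set limit, the compound median plus 3 SD, cut at about 4.7% in these data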;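 further: MRP-1 overexpressing cells given doxorubicin 25 µM after compound pretreatment; 18-22 h compound pretreatment then 72 h with doxorubicin before readout; 0% = doxorubicin-only wells and 100% = vehicle-treated cells without doxorubicin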
# The depositor's hits bear a star; . = not tested or not shown.
SMILES,CYP2C19 activ,CYP2C19 inh,CYP2C9 inhib,MRP reversal,CYP2C9 activ,MRP-1 activ
O=C(N/N=C/c1c(O)ccc2ccccc12)c1[nH]ncc1Br,.,.,.,.,.,0
Cc1nn(C(C)C(=O)N2CCOCC2)c(C)c1[N+](=O)[O-] (stereo not given),.,.,.,.,.,2
CCOc1ccc(S(=O)(=O)N2CCC(C(N)=O)CC2)c2ccccc12,1,-4,59*,11,0.4,1
Nc1nc2c(s1)CC(c1ccccc1)CC2 (stereo not given),0.3,69*,45,-3,0.6,0
COC(=O)Cn1nc(-c2ccccc2)c2ccccc2c1=O,0.7,34,-18,-16,1.2,0
CCOC(=O)N1CCN(c2c(NCCCN3CCCCCC3)c(=O)c2=O)CC1,1.1,-10,-11,4,1.1,-1
CCOC(=O)c1cc2c(C)nn(-c3ccccc3)c2s1,.,.,.,-18,.,-4
CN(C)S(=O)(=O)N1CCc2ccccc21,0.8,17,-130,-21,2.3*,-3
Clc1ccc(CNc2nc(N3CCOCC3)nc(N3CCOCC3)n2)cc1,0.2,77*,75*,19,0.2,-1
COc1ccc(CCNC2CC(=O)N(CCc3ccccc3)C2=O)cc1OC (stereo not given),0.4,60*,16,4,0.8,.
CCOc1ccc2ccccc2c1/C=N/n1cncn1,0.5,49,58*,-1,0.4,-2
COCCn1c(SCC(=O)Nc2cccc(S(N)(=O)=O)c2)nc2ccccc21,0.7,31,18,3,0.8,-1
CCOCC(=O)Nc1ccc(S(=O)(=O)NCCc2ccccc2)cc1,0.4,60*,30,1,0.7,-3
COc1cc(C2C(C(=O)OC(C)C)=C(C)Nc3ncnn32)cc(OC)c1OC (stereo not given),0.8,20,78*,9,0.2,-3
CCN(CCCNC(=O)CCNC(=O)Cn1cnc2ccccc2c1=O)c1ccccc1,1,1,40,-4,0.6,-1
O=C(COC(=O)CCc1nc2ccccc2s1)Nc1ncc(Cl)cc1Cl,.,.,.,.,.,-2
COc1ccc(OC)c(/C=N\NC(=O)CSc2nnc(CCCc3ccc(OC)c(C)c3)o2)c1,0.4,64*,70*,.,0.3,-5
CC(NC(=O)CCOc1ccccc1)c1ccccc1 (stereo not given),0.1,95*,28,12,0.7,-1
COc1ccc(OCc2nnnn2-c2ccccc2)cc1,0.3,69*,21,.,0.8,2
Cc1cc(C)c2oc(-c3ccc(C)c(NC(=S)NC(=O)c4cccs4)c3)nc2c1,0.9,8,26,.,0.7,-6
Fc1ccc(-c2ccnc(=S)[nH]2)cc1,0.7,25,43,.,0.6,-3
Cc1noc(C)c1COc1cccc(C(=O)Nc2ccccc2N2CCOCC2)c1,.,.,.,.,.,-1
COc1cccc(NC(=O)CCC(=O)Nc2cccc(OC)c2)c1,.,.,.,.,.,-2
Cc1ccc(NC(=O)CSc2ncccc2C(=O)Oc2cccc([N+](=O)[O-])c2)cc1Cl,.,.,.,.,.,-4
Cc1cccc(-c2c3c(=O)n(C)c(=O)n(C)c3c3cccnn23)c1,0.7,25,-86,-13,1.9,0
SMILES,CYP2C19 activ,CYP2C19 inh,CYP2C9 inhib,MRP reversal,CYP2C9 activ,MRP-1 activ
O=C(OCC(=O)N1CCN(C(=O)c2ccco2)CC1)c1cn(-c2ccccc2)nc1-c1ccccc1,0.6,43,68*,-4,0.3,-1
O=C(Nc1ccccc1O)c1ccccc1O,1.3,-34,63*,-20,0.4,-4
Cc1cccc(OCC(=O)Nc2cccc(O)c2)c1,0.2,79*,22,-6,0.8,-1
CCOc1ccc(NS(=O)(=O)c2ccc(OCC(=O)N3CCCC3)cc2)cc1,1,2,6,15,0.9,-3
COc1ccc(CN2CCN(S(=O)(=O)c3ccc(C)cc3)CC2)cc1Br,0.8,23,45,7,0.5,0
O=[N+]([O-])c1ccc(CN2CCOCCOCCOCC2)cc1,.,.,.,.,.,-1
COc1ccc(OC)c(C(=O)c2coc3ccc(O)cc23)c1,0.3,70*,73*,-29,0.3,-2
c1ccc(-c2nn3nnnc3c3ccccc23)cc1,0.5,52*,-18,-1,1.2,1
Cc1ccc(/C=N/NC(=O)CNC(=O)Cc2ccccc2)o1,.,.,.,.,.,-1
CC(C)Oc1ccc2c3c(c(=O)oc2c1)CCC3,0.2,79*,24,-1,0.8,0
Nc1cccc(S(=O)(=O)c2cccc(N)c2)c1,0.9,7,-201,9,3*,0
CN(C)c1ccc(C(=O)OCC(=O)NCC2CCCO2)cc1 (stereo not given),0.2,83*,-48,.,1.5,-3
Cc1cccc(Nc2nc(NC(C)C)nc(Oc3ccc(=O)n(C)n3)n2)c1,0.8,16,53*,17,0.5,-1
COc1ccc2nc(NC(=S)N(C)C)sc2c1,0,99*,94*,-5,0.1,-2
O=C(O)c1ccc(NC(CSCc2ccccc2F)C(=O)O)c([N+](=O)[O-])c1 (stereo not given),.,.,.,.,.,0
COC(=O)c1ccccc1NC(=O)C1CCCN(S(=O)(=O)c2ccccc2)C1 (stereo not given),0.6,43,33,-11,0.7,0
CCCC(C)NC(=O)c1ccc(OCc2ccc(Cl)cc2)c(OC)c1 (stereo not given),.,.,.,.,.,-3
CCOC(=O)c1cccc(NC(=O)CNC(=O)C2CCCCC2)c1,0.7,30,40,.,0.6,-2
CCCC(=O)c1c(C)c2ccccc2n1C,0.6,35,-11,-5,1.1,0
Cc1onc(-c2c(Cl)cccc2Cl)c1C(=O)Nc1ccc2c(c1)OCCO2,0.5,54*,88*,-1,0.1,-3
O=C(NC(C(=O)c1ccccc1)N1CCCCC1)c1ccccc1 (stereo not given),0.2,77*,99*,.,0,-1
CCOC(=O)C1CCCN(C(=O)c2ccccc2NC(C)=O)C1 (stereo not given),1,1,-4,-4,1,-1
O=C(COC(=O)c1ccccc1NC(=O)c1ccco1)NCC1CCCCC1,0.2,79*,95*,.,0.1,-2
O=C(CCc1nc2cccnc2n1Cc1ccccc1)NCCc1ccc(Cl)cc1,0.3,71*,69*,-6,0.3,-2
NS(=O)(=O)c1ccc(CCNC(=O)c2ccccc2F)cc1,0.8,17,4,10,1,0
Cc1ccc(NC(=O)CNc2ccc(OC(C)C)cc2)c(C)c1,.,.,.,-2,.,-3
CC(C)CC(C(=O)Oc1ccc2c3c(c(=O)oc2c1)CCC3)N1C(=O)c2ccccc2C1=O (stereo not given),0.5,48,26,.,0.7,-1
O=C(NCCC1=CCCCC1)c1cnsn1,0.4,65*,38,13,0.6,1
C=CCn1c(NC(=O)c2ccco2)c(S(=O)(=O)c2ccccc2)c2nc3ccccc3nc21,0.8,21,66*,13,0.3,.
